PI4K2A block = qHTS for small molecular inhibitors of PI4K2A | Phosphatidylinositol 4-kinase type 2-alpha (Homo sapiens), Q9BTU6 | purified PI4K2A, ADP-Glo luminescence, 1 h; active compounds read low | activity change, negative = inhibition, % at 76.9 µM | 420,000 tested, 0.13% active; in the data active means activity change below about -50%; inconclusive means mostly about -30% to -49%;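 further: -100% = wells without enzyme as full effect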
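PI4K2A activity was measured by ADP-Glo luminescence: enzyme (4 ug/mL stock) and phosphatidylinositol (1.2 mM stock) in Tris pH 7.5/MgCl2/EGTA/Triton X-100 buffer were reacted with ATP (300 microM stock) for one hour at ambient temperature.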
Pin1 inhibitor = qHTS Assay to Find Inhibitors of Pin1. Peptidyl-prolyl cis-trans isomerase NIMA-interacting 1 (Homo sapiens), Q13526. Pin1 FP peptide displacement, HiFluor488, 10 min. Potency, µM (titrated, usually from 115 µM), without a hit: at the highest dose activity, negative = inhibition, hits mostly inhibitors. 390,000 tested, 0.009% active; active means well fitted inhibition curve with a large enough effect in the polarisation, with a control signal flat, not every such curve was filed as active; inconclusive means small, poorly fitted or top-dose-only effect, or effect the other way, or a change in a side signal; inactive means no such curve, though single readings can be large or run the other way; the % refers to the polarisation; further: potency means the concentration at half of the fitted maximal effect
Target sequence (Q13526 whole entry, looked up): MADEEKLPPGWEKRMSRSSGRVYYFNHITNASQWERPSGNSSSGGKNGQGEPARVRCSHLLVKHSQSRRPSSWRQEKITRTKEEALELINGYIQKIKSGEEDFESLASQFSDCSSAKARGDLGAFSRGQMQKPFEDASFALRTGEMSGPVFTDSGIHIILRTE
PI5P4Ka inh = qHTS for Inhibitors of phosphatidylinositol 5-phosphate 4-kinase (PI5P4K). Phosphatidylinositol 5-phosphate 4-kinase type-2 alpha (Homo sapiens), P48426. PI5P4Kalpha enzyme, ADP-Glo luminescence, 60 min; active compounds read low. max response, %. 330,000 tested, 1.2% active; active means max response of -50% or lower; inconclusive means between -30% and -50%; inactive means -30% or higher; further: value at the top dose of about 77 µM
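Enzyme plus substrate dispensed, test compounds pinned in, then ATP (5 microM final) added. After 60 min at RT, ADP-Glo reagent 1 for 45 min and reagent 2 for 30 min preceded luminescence imaging.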
Tb PFK inh = qHTS Assay to Find Inhibitors of T. brucei phosphofructokinase. ATP-dependent 6-phosphofructokinase (Trypanosoma brucei brucei), O15648. T. brucei PFK, ADP-Glo luminescence. Potency, µM (series often up to 57.5 µM), inactives show top-dose activity, negative = inhibition, hits mostly inhibitors. 330,000 tested, 0.17% active;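 further: potency means the concentration at half of the fitted maximal effect; 0% = uninhibited 1x PFK enzyme wells and -100% = no-enzyme wells; nearly all actives have a fitted effect of over 60% in size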
Target sequence (O15648 whole entry, looked up): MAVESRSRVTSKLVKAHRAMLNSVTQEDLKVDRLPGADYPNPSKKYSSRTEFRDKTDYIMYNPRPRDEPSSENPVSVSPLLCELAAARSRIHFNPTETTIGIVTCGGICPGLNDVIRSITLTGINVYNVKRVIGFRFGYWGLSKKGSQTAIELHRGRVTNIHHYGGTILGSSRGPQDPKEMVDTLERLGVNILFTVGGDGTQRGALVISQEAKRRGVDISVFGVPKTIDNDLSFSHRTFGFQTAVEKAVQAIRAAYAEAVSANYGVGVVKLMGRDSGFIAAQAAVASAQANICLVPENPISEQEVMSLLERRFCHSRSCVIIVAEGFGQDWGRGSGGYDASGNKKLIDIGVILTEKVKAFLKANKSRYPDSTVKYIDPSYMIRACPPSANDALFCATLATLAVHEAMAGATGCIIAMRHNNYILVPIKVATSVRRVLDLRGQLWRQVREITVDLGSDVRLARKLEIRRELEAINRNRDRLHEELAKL
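Activity is normalized to no-enzyme wells (full inhibition) and 1.25 nM enzyme wells (no inhibition). Reaction: 0.5 mM F6P, 0.1 mM ATP, 45 min RT, ADP-Glo luminescence; concentration-response curves fitted and classed by quality.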
PGK inhibitor = qHTS Assay to Find Inhibitors of Phosphoglycerate Kinase. Phosphoglycerate kinase, glycosomal (Trypanosoma brucei brucei), P07378. Potency, µM (highest dose often 57.5 µM), without a hit: at the top dose activity change, negative = inhibition, hits mostly inhibitors. PGK/GAPDH coupled, Kinase-Glo luminescence, 60 min. 380,000 tested, 0.043% active; further: potency means the concentration at half of the fitted maximal effect; nearly all actives have a fitted effect of over 60% in size
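Recombinant glycosomal PGK reaction used 1,3-bisphosphoglycerate generated in-well by GAPDH (100nM final) in 100mM TEA pH 7.6, 5mM MgCl2, 0.01% Tween-20. After 60 minutes at room temperature, ATP was read by Kinase-Glo Plus luminescence end-point.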
Starred values were filed as active, the others as inactive; i = inactive; ? = inconclusive; nt = no result given. The full list was thinned out, with hits kept by preference. Unless noted, the call rests on the fitted dose curve; in most records, active means well fitted curve in the direction sought with a large enough effect; inconclusive means small, poorly fitted or top-dose-only effect, or another doubt; inactive means no such curve, though single readings can be large; an effect the other way counts as inactive or inconclusive. Unless noted, on the % scale 0 is the no-effect control and ±100 the full control effect.

SMILES	PI4K2A block	Pin1 inhibitor	PI5P4Ka inh	Tb PFK inh	PGK inhibitor
COc1ccc(CN2C(=O)NC(=O)/C(=C/c3ccoc3)C2=O)cc1	-17	?	-71*	-21%	?
NC1(c2ccccc2)CCCCC1	i	nt	nt	nt	nt
O=C1NC(=O)N(CCC2=CCCCC2)C(=O)/C1=C/c1cccs1	-28	30%	-63*	-3%	-8%
O=C(Cc1ccccc1)N1CCN(Cc2ccc([N+](=O)[O-])cc2)CC1	-4	0%	1	-11%	1%
Cn1cccc1/C=C1/C(=O)NC(=O)N(Cc2ccc(F)cc2)C1=O	-25	-6%	-65*	10%	-17%
CCCCN1C(=O)/C(=C/c2ccc(N(C)C)cc2)C(=O)N(Cc2ccco2)C1=O	-23	?	-64*	-3%	-5%
CCN1C(=O)CC(=O)N(CC)C1=S	-3	nt	-55*	nt	4%
CN(C)c1ccc(C=C2C(=O)NC(=O)NC2=O)cc1[N+](=O)[O-]	-23	3%	?	6%	i
c1ccc2sc(C3(N4CCCCC4)CCCCC3)cc2c1	1	nt	nt	nt	nt
CCCC1=Nc2cc(C(=O)NC3CCC(C)CC3)ccc2Sc2ccccc21 (stereo not drawn)	-2	?	nt	nt	1%
CCCCCCCCCCCCCC(=O)O[C@@H]1[C@@H](C)[C@@]2(O)[C@@H](C=C(CO)C[C@@]3(O)C(=O)C(C)=C[C@@H]23)C2C(C)(C)[C@@]21OC(C)=O (stereo partly drawn)	2	nt	nt	nt	nt
CN1C(=O)/C(=C\c2ccc(Br)s2)C(=O)NC1=S	-17	34%	-77*	-3%	0%
C#CC(O)(C=CCl)CC (stereo not drawn)	-1	nt	nt	nt	nt
Cn1cccc1/C=C1/C(=O)NC(=O)N(Cc2ccccc2)C1=O	-14	?	-66*	16%	-8%
O=C(N/N=C/C1C(=O)NC(=S)N(c2ccccc2)C1=O)c1cc(Br)c(O)c(Br)c1 (stereo not drawn)	-3	-12%	-96*	20%	3%
CN1C(=O)C(=Cc2ccc(-c3cccc(Cl)c3)o2)C(=O)N(C)C1=O	nt	nt	nt	1%	nt
O=c1n(Cl)c(=O)n(Cl)c(=O)n1Cl	-3	nt	nt	nt	nt
C=CCN1C(=O)NC(=O)/C(=C/c2ccoc2)C1=O	-6	?	-69*	-3%	?
CCN1CCN(c2ccc(NC(C)=O)cc2Cl)CC1	-1	-2%	-6	0%	i
CCOc1ccc(N2C(=O)/C(=C\c3cccs3)C(=O)NC2=S)cc1	-26	?	-64*	7%	-7%
O=C(COc1cccc(Cl)c1)N1CCN(CCc2ccncc2)CC1	-5	1%	nt	nt	-10%
CCOc1ccc(CN(CCc2ccc3c(c2)OCO3)Cc2cccc(Br)c2)cc1	-12	-5%	nt	nt	-14%
Cc1ccccc1-n1c(O)c(/C=C2/C(c3ccccc3)=Nc3ccccc32)c(=O)[nH]c1=O	-7	35%	-19	-5%	-1%
COc1ccc(OC)c(N2C(=O)NC(=O)/C(=C\c3ccc([N+](=O)[O-])s3)C2=O)c1	-21	nt	-61*	?	-19%
CCN(CC)c1ccc(/C=C2\C(=O)NC(=O)N(Cc3ccco3)C2=O)cc1	-28	?	-57*	0%	-2%
SMILES	PI4K2A block	Pin1 inhibitor	PI5P4Ka inh	Tb PFK inh	PGK inhibitor
CCCCN1C(=O)/C(=C\c2ccco2)C(=O)N(CCc2ccccc2)C1=O	-21	-4%	-82*	?	-14%
CC(=O)Nc1ccccc1C(=O)OCC(=O)Nc1ncccn1	0	-16%	2	5%	1%
O=P1(Oc2ccccc2)CC=CC(COC(c2ccccc2)(c2ccccc2)c2ccccc2)O1 (stereo not drawn)	nt	-5%	nt	nt	nt
O=C1NC(=O)N(c2cccc(Br)c2)C(=O)/C1=C/c1ccsc1	-6	?	-64*	22%	-10%
CN1C(=O)NC(=O)/C(=C/c2ccc([N+](=O)[O-])s2)C1=O	-24	?	-56*	28%	-23%
O=C1NC(=S)NC(=O)C1=Cc1ccc(Br)s1	-18	-3%	-85*	-21%	-14%
CCC(C)N1C(=O)/C(=C/c2ccc3c(c2)CCN3CCCCl)C(=O)NC1=S (stereo not drawn)	-21	?	-67*	0%	-6%
CC(C)(C)NC(=O)CN1C(=O)[C@@H](Cc2c[nH]c3ccccc23)N=C(c2ccccc2)c2ccccc21	-2	nt	nt	nt	nt
Cc1ccc(-n2c(/C=C/c3cc(Br)cs3)nc3ccccc3c2=O)cc1C	0	0%	nt	nt	9%
C=CCn1c(O)c(C(C)=Nc2cccc(C(=O)O)c2)c(=O)[nH]c1=O	-7	-8%	-18	8%	-10%
O=C1c2ccccc2-c2cc3ccccc3cc21	5	-7%	20	nt	-11%
CC(=O)OC1(c2ccccc2)CCN(CCc2ccccc2)CC1	i	nt	nt	nt	nt
O=[N+]([O-])c1ccc(N2CC2)c([N+](=O)[O-])c1	8	-1%	-2	nt	i
Cn1cccc1/C=C1/C(=O)NC(=S)N(Cc2ccc(F)cc2)C1=O	32	nt	-94*	1%	-14%
Cn1cccc1/C=C1\C(=O)NC(=O)N(Cc2ccccc2)C1=O	-1	?	-58*	1%	-15%
O=c1[nH]c(=S)[nH]c(O)c1N=Nc1cc(S(=O)(=O)Nc2ccc(Cl)cc2)ccc1Cl	3	?	-59*	-1%	-12%
CCCCN1C(=O)/C(=C/C=C/c2ccco2)C(=O)NC1=S	-5	?	-85*	-29%	?
CCN(CC)c1ccc(/C=C2/C(=O)NC(=O)N(CC3CCCO3)C2=O)cc1 (stereo not drawn)	?	?	-23	-6%	5%
CCc1ccc(-n2nc(C)c3c(C(=O)NCCc4ccc(OC)c(OC)c4)cc(C)nc32)cc1	-2	49%	nt	nt	-8%
CC(=O)Nc1cccc([As](=O)(c2cccc(NC(C)=O)c2)c2cccc(NC(C)=O)c2)c1	-10	3%	0	-1%	-2%
Cc1ccccc1-n1c(C)nc2ccsc2c1=O	-2	10%	8	nt	6%
O=C1NC(=O)N(Cc2ccc(F)cc2)C(=O)/C1=C\C=C\c1ccco1	-11	?	-75*	?	-10%
O=C1NC(=O)N(Cc2cccs2)C(=O)/C1=C/c1ccc(N2CCOCC2)cc1	-5	21%	-52*	0%	10%
CCN1CCCC1CNC(=O)C(O)(c1ccccc1)c1ccccc1 (stereo not drawn)	4	nt	nt	nt	nt

Screening data as filed in PubChem.
